Compound activity from PubChem.
This is a sample that favours compounds with a hit; in the whole collection about 9.4% have one here.
Pf growth 48h: inhibits P. falciparum growth in the first generation, 48 h; P. falciparum luciferase growth in erythrocytes, 48 h; Potency, µM (series often up to 28.7 µM), most hits filed as inhibitors; hit rate 5.9% among 310,000
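Erythrocytes infected with P. falciparum carrying an integrated firefly luciferase reporter (2% hematocrit, 0.1% parasitemia final) were exposed to compounds in RPMI 1640 with 0.5% Albumax at 37 C, 5% CO2. Growth inhibition was scored as reduced luminescence.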
Pf growth 96h: P. falciparum growth inhibition at 96 hours. P. falciparum luciferase reporter growth, 96 h. hit rate 6.9% among 320,000. Potency, µM (titrated, usually from 28.7 µM), actives largely listed as inhibitors
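Delayed-death screen, second-generation endpoint: infected erythrocytes, 2% hematocrit, 0.05% parasitemia final; 96 hours at 37 C, 5% CO2; luciferase detection reagent; luminescence decrease equals reduced growth.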
SARS PLP yeast: blocks SARS-CoV papain-like protease in a yeast assay; hit rate 0.19% among 330,000; S. cerevisiae expressing SARS-CoV PLpro, growth rescue; Potency, µM (top dose mostly 32.9 µM), usual class: activators; calls by dose curve; further: nearly all actives have a fitted effect of over 55% in size
AMA1 RON2 block: inhibitors of Plasmodium falciparum AMA1-RON2 interaction; AlphaScreen AMA1-biotinylated RON2 peptide binding; Potency, µM (highest dose often 58.2 µM), actives largely listed as inhibitors; hit rate 0.2% among 360,000; AID 720542; further: nearly all actives have a fitted effect of over 45% in size
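AMA1 (3D7) with his tag at 25 nM final met compounds first, then biotinylated RON2 peptide at 25 nM; detection used donor plus acceptor beads, 10 µg/mL apiece, read by AlphaScreen after 30 min at room temperature.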
Hits are given with their value; . = inactive; ? = inconclusive; / = no result given; ! = repeats disagree; [ ] = another dose, or the depositor's remark. Unless noted, the call rests on the fitted dose curve; in most records, active means well fitted curve in the direction sought with a large enough effect; inconclusive means small, poorly fitted or top-dose-only effect, or another doubt; inactive means no such curve, though single readings can be large; an effect the other way counts as inactive or inconclusive.

SMILES | Pf growth 48h | Pf growth 96h | SARS PLP yeast | AMA1 RON2 block
O=C1NC(=O)C2(Cc3ccccc3N3CCCC32)C(=O)N1Cc1ccccc1 (centres undefined) | ? | . | . | .
COc1ccc(C2CC(=O)c3sc(N)nc3C2)cc1 (centres undefined) | 2.9µM | 2.6µM | . | .
COc1ccc(NC(=O)c2cc(-c3ccncc3)nc3ccc(Br)cc23)cc1OC | 13.1µM | . | . | .
O=C(CN1CCN(CCN2C(=O)c3cccc4cccc(c34)C2=O)CC1)c1ccc(F)cc1 | 15µM | 1µM | . | .
O=C(NCc1ccccc1)C(=O)NCC1COc2ccccc2O1 (centres undefined) | . | . | . | .
Cn1c(=O)c2c(nc(Oc3cccc(O)c3)n2C)n(C)c1=O | . | . | . | .
CCOC(=O)N1CCN(S(=O)(=O)c2ccc(F)c(C(=O)Nc3cccc(Cl)c3C)c2)CC1 | 11.7µM | . | . | .
Cc1ccc(/C=[N+](\[O-])c2ccc(N(C)C)cc2)c2nsnc12 | . | . | . | 25.1µM
O=C(c1ccco1)N1CCN(c2ccnc3cc(Cl)ccc23)CC1 | ? | . | . | .
CCS(=O)(=O)Nc1ccc(C2=NN(C(=O)c3ccco3)C(c3ccc(C)cc3)C2)cc1 (centres undefined) | 10µM | ? | . | .
O=C1/C(=C/C=C/c2ccco2)SC(=S)N1c1ccc(O)cc1 | . | . | . | ?
N=c1c2c(-c3ccccc3)c(-c3ccccc3)n(Cc3ccccc3)c2ncn1CCO | 4.1µM | ? | . | .
Cc1cc(NCC2CCCCC2)nc2ccccc12 | 3.29µM | ? | . | .
COc1ccc(S(=O)(=O)N(C)C)cc1NC(=O)[C@H](Cc1ccccc1)N1C(=O)c2ccccc2C1=O | . | . | . | .
O=C(CC1SC2=NCCN2C1=O)Nc1ccc(Br)cc1 (centres undefined) | . | / | . | .
O=c1cc(-c2ccc3c(c2)OCO3)oc2ccccc12 | . | ? | . | .
COCc1ccc(C(=O)N(C)CC2CCCN(CCc3ccc(Cl)cc3)C2)o1 (centres undefined) | . | . | . | .
Cc1ccc(C(=O)NCCC2=CCCCC2)cc1S(=O)(=O)N1CCCCC1 | 12µM | 4.7µM | . | .
O=C(c1cccs1)N1CCN(c2cccc(Cl)c2)CC1 | . | . | . | .
Cn1c(N)c(C(=O)CSc2nnc3n2CCCCC3)c(=O)n(C)c1=O | / | / | . | .
O=[N+]([O-])c1cccc(S(=O)(=O)Nc2nc3ccccc3nc2Nc2cccc(S(=O)(=O)N3CCCCC3)c2)c1 | 15µM | 5.2µM | . | .
COC(=O)C1CN(C(=O)c2ccc(OC(F)F)cc2)c2ccccc2O1 (centres undefined) | . | . | . | .
CC1C(=O)C(C)C(c2ccc3c(c2)OCO3)NC1c1ccc2c(c1)OCO2 (centres undefined) | 10µM | . | . | .
Cc1ccc(C)c(OCC(=O)OCC(=O)Nc2c(C)nn(-c3ccccc3)c2C)c1 | . | . | . | .
COc1ccc(-c2nn(-c3ccccc3)cc2/C=N/Nc2ccc(S(N)(=O)=O)cc2[N+](=O)[O-])cc1OC | . | ? | . | .
SMILES | Pf growth 48h | Pf growth 96h | SARS PLP yeast | AMA1 RON2 block
CCN(CC)CCSc1nnc2c3cc(F)ccc3n(Cc3ccccc3)c2n1 | / | . | . | .
O=C(CCS(=O)(=O)c1ccccc1)Nc1ccccc1N1CCOCC1 | . | ? | . | .
Cc1cc(Nc2cccc(Cl)c2)n2ncnc2n1 | . | 1.7µM | . | .
O=C(O)CC(NNC(=O)c1ccccc1)C(=O)Nc1ccc([N+](=O)[O-])cc1 (centres undefined) | . | . | . | .
COC(=O)C1=C(Nc2ccccc2NC(=O)c2ccccc2C(=O)O)CSC1 | . | . | . | .
Cc1cc(C)cc(NC(=O)CCCn2nc(C)c3c(C)n(-c4ccccc4)nc3c2=O)c1 | . | 13.1µM | . | .
COc1ccc(NC(=O)COC(=O)c2cccc(S(=O)(=O)N3CCCCC3)c2)c(OC)c1 | . | . | . | .
CCOC(=O)N1CCC(NC(=O)C2CCCN2C(=O)OCc2ccccc2)CC1 (centres undefined) | . | . | . | .
Cc1cc(C)c(C2=NOC(O)(C(F)(F)F)C2)c(=O)[nH]1 (centres undefined) | . | / | . | .
Cc1cc(NC(=O)COc2ccc3oc4ccccc4c3c2)no1 | . | / | . | .
Cc1cc(NC(=O)C2CCN(S(=O)(=O)c3c(C)noc3C)CC2)ccc1Br | . | ? | . | .
Cc1ccc(NC(=O)c2cc(S(=O)(=O)N(C)C)ccc2N2CCCC2)cc1S(=O)(=O)N(C)C | ? | 10µM | . | .
CC(C)(C)OC(=O)[C@H](Cc1ccccc1)NC(=O)c1nc[nH]c1C(=O)NCC(=O)OCc1ccccc1 | . | . | . | .
CCCCC(=O)N(CCOC)c1nnc(-c2cccnc2)s1 | . | . | . | .
O=C1NC2CCc3nc4ccccc4c(=O)n3C2=Nc2ccccc21 (centres undefined) | . | 11.7µM | . | .
O=C(NC12CC3CC(CC(C3)C1)C2)c1ccccc1O | 7.4µM | / | . | .
Oc1ccc(-c2nc3ccccc3s2)c(O)c1 | . | . | . | .
COc1cc(CC(NC(C)=O)C(=O)NC2CCN(c3nc(OC)nc(OC)n3)CC2)cc(OC)c1 (centres undefined) | 13µM | 5.2µM | . | .
O=c1c(-c2ccc(Cl)cc2)c[nH]n1-c1ccccc1 | 8.28µM | 13.1µM | . | .
Cn1cncc1C#Cc1c(C=O)n(C)c2ccccc12 | 12µM | ? | . | .
CC(=O)Nc1ccc(Nc2cc(C(C)C)nc3c(-c4ccccc4)c(C)nn23)cc1 | ? | 13µM | . | .
COc1cc2c(cc1NC(=O)C(C)N1CCN(S(=O)(=O)c3ccc(C)c(C)c3)CC1)oc1ccccc12 (centres undefined) | / | 3.3µM | . | .
CCOC(=O)C1=C(C)N=c2sc(=Cc3ccc(OCC(=O)O)cc3)c(=O)n2C1c1ccc(Cl)cc1 (centres undefined) | / | / | / | .
Cc1cccc(Nc2nc(N)c([N+](=O)[O-])c(N3CC(C)OC(C)C3)n2)c1 (centres undefined) | ? | ? | . | .
CCN(CC)S(=O)(=O)c1ccc(C(=O)N2CCN(CCN3C(=O)c4cccc5cccc(c45)C3=O)CC2)cc1 | ? | 2.9µM | . | /
SMILES | Pf growth 48h | Pf growth 96h | SARS PLP yeast | AMA1 RON2 block
Cc1ccccc1Cn1c(=O)n(-c2ccccc2)c(=O)c2ccc(C(=O)NCc3ccco3)cc21 | . | 8.3µM | . | /
CN(C)c1ccc(CNC(=O)C2(C)Cc3c(-c4ccc5c(c4)OCO5)ccnc3O2)cc1 (centres undefined) | / | / | / | 28µM
CCOc1ccc(CCNC(=O)COC(=O)c2cc(OC)cc(OC)c2)cc1OCC | . | . | . | .
COc1ccc(S(=O)(=O)N2CCC(NC(=O)C(Cc3cccc(OC)c3OC)NC(C)=O)CC2)cc1 (centres undefined) | . | . | . | .
O=C(Nc1cc(C(F)(F)F)cc(C(F)(F)F)c1)Nc1cnn(-c2ccc([N+](=O)[O-])cc2)c1C(F)(F)F | 1.9µM | ? | . | .
C=CCNc1nc(-c2ccccn2)nnc1-c1ccccc1 | / | 1.7µM | . | ?
CCCCCn1c(CN2CCN(c3cccc(Cl)c3)CC2)nc2c1c(=O)[nH]c(=O)n2C | 13.1µM | ? | . | .
Cc1cc2cc3c(cc2nc1SCC(=O)OC(C)C)OCCO3 | / | . | . | .
Cc1ccc(C(=O)C(C)N(C(=O)c2ccc(Cl)cc2Cl)N2C(=O)CCCC2=O)cc1 (centres undefined) | . | 12µM | . | .
CCC(Cc1ccccc1)n1c(=S)[nH]c2ccccc2c1=O (centres undefined) | ? | . | . | .
Cc1ccc(C2=NNC(c3cccc(F)c3)S2)cc1 (centres undefined) | . | 11.7µM | . | .
